PubChem BioAssay (Tox21)
Inconclusive results are not listed. A call without a number means that no potency is given here. More than one record can exist for a structure, and the calls need not agree. Unmarked numbers belong to inactive results. The source made the active and inactive calls. Unless noted, calls follow the shape of the dose curve; as a rule, active = well fitted curve in the direction sought with a large enough effect in the repeat runs; inconclusive = weak or mixed curves; inactive = no such curve, though single readings can be large; an effect the other way counts as inactive or inconclusive.

Key:
[1] = qHTS assay to identify small molecule agonists of the RXR signaling pathway - cell viability counter screen (AID 1159529); also: nearly all actives have a fitted effect of over 50% in size
Outline: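 Luminescence from CellTiter-Glo (30 min, RT) measured viability in the same wells as the beta-lactamase reporter readout. Cells: GeneBLAzer RXR-alpha HEK 293T, 2% charcoal-stripped FBS. Compound exposure 16 hr, 37 C.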

[2] = qHTS assay to identify small molecule antagonists of the retinoid acid receptor (RAR) signaling pathway - cell viability counter screen (AID 1159551); also: nearly all actives have a fitted effect of over 35% in size
Outline: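 Luminescent ATP quantitation (CellTiter-Glo) gave cell viability in C3RL4 cells exposed to test chemicals for 6 h at 37 C alongside 1 uM final retinol.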

[3] = qHTS assay to identify small molecule antagonists of the retinoic acid receptor (RAR) signaling pathway (AID 1159552; also: nearly all actives have a fitted effect of over 50% in size)
Outline: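 Luminescence from a RARE luciferase reporter in C3RL4 cells served as read-out. Cells received compounds together with 1 uM final retinol and incubated 6 hr at 37 C before detection reagent was added for 30 min at room temperature.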

[4] = qHTS assay to identify small molecule agonists of the retinoic acid receptor (RAR) signaling pathway (AID 1159553); conditions: C3RL4 RARE luciferase reporter, agonist, 6 h
Outline: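 Luminescence from a RARE-driven luciferase reporter in C3RL4 cells served as the read-out, measured after 30 min with detection reagent at room temperature. Compounds in DMSO were applied for 6 hr at 37 C following overnight seeding.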

[5] = qHTS assay to identify small molecule antagonists of the estrogen related receptor (ERR) signaling pathway from Tox21 library - cell viability counter screen (AID 1224834); also: nearly all actives have a fitted effect of over 30% in size
Outline: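 Fluorescence from CellTiter-Fluor gives the viability read-out, taken 30 min after reagent addition. Before that, ERR cells seeded 6 h earlier were incubated with compounds for 17.5 h at 37 C.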

[6] = molecular target: Luciferin 4-monooxygenase (Photinus pyralis) (UniProt P08659); assay: qHTS assay to identify small molecule inhibitors of firefly luciferase (AID 1224835); also: nearly all actives have a fitted effect of over 25% in size
Outline: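 Quantitative HTS format; KM concentrations of both substrates. Purified P. pyralis FLuc activity quantified from luminescence images.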

[7] = qHTS assay to identify small molecule agonists of the constitutive androstane receptor (CAR) signaling pathway - cell viability counter screen (AID 1224836); also: nearly all actives have a fitted effect of over 45% in size
Outline: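 Viability read-out: CellTiter-Fluor fluorescence after 23 h compound exposure at 37 C/5% CO2 in double-stable HepG2-CYP2B6-hCAR cells, with PK11195 present at 0.75 uM final; compounds tested in 15-point titration.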

[8] = qHTS assay to identify small molecule antagonists of the constitutive androstane receptor (CAR) signaling pathway - cell viability counter screen (AID 1224837); also: nearly all actives have a fitted effect of over 45% in size
Outline: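 HepG2-CYP2B6-hCAR cells, 2500/well, 4 hr pre-incubation; compound titration, 15 conc.; CITCO 50 nM final; 23 hr, 37 C/5% CO2; CellTiter-Fluor, fluorescence intensity.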

[9] = molecular target: Nuclear receptor subfamily 1 group I member 3 (Homo sapiens) (UniProt Q14994); assay: qHTS assay to identify small molecule antagonists of the constitutive androstane receptor (CAR) signaling pathway (AID 1224838);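 also: HepG2 cells stably expressing hCAR with CYP2B6 luciferase reporter stimulated by CITCO; nearly all actives have a fitted effect of over 40% in size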
Outline: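 HepG2-CYP2B6-hCAR cells; 4 h pre-incubation; cpd (15 conc) + CITCO 50 nM final; 24 h, 37 C/5% CO2; ONE-Glo, luminescence.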

[10] = molecular target: Nuclear receptor subfamily 1 group I member 3 (Homo sapiens) (UniProt Q14994); assay: qHTS assay to identify small molecule agonists of the constitutive androstane receptor (CAR) signaling pathway (AID 1224839);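 also: HepG2 cells stably carrying human CAR and a CYP2B6 luciferase reporter; nearly all actives have a fitted effect of over 15% in size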
Outline: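 Luminescence read-out (ONE-Glo, 30 min, room temperature) from double-stable HepG2-CYP2B6-hCAR cells exposed 24 h to 15-point compound series in presence of 0.75 uM PK11195 final.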

[11] = qHTS assay to identify small molecule antagonists of the estrogen related receptor signaling pathway with the pleiotropic PPARgamma coactivator (PGC) from Tox21 10K library - cell viability counter screen (AID 1224840; active = well fitted cell-killing curve with a large enough effect in the repeat runs, not every such curve was filed as active; also: nearly all actives have a fitted effect of over 40% in size)
Outline: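 PGC/ERR cells, 2,000/well; 6 h pre-incubation 37 C/5% CO2; cpd in DMSO via pin tool; 17.5 h 37 C; CellTiter-Fluor, 30 min; fluorescence.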

[12] = molecular target: Thyrotropin receptor (Homo sapiens) (UniProt P16473); assay: qHTS assay to identify small molecule agonists of the thyroid stimulating hormone receptor (TSHR) signaling pathway (AID 1224843; calls by dose curve; also: nearly all actives have a fitted effect of over 45% in size)
Outline: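 TSHR-expressing HEK293 cells (800 per well) were exposed to compounds for 30 min at room temperature. cAMP was then detected by HTRF competition with cAMP-d2 and anti-cAMP cryptate, read after 1 h at room temperature. Fifteen concentrations, triplicate.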

[13] = qHTS assay to identify small molecule antagonists of the estrogen related receptor signaling pathway with the pleiotropic PPARgamma coactivator (PGC) from Tox21 10K library (AID 1224841; call rule not given here; also: actives are mostly falling curves and most rising ones were filed inactive; nearly all actives have a fitted effect of over 50% in size)
Outline: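 PGC/ERR cell line, 2,000 cells/well; 6 h pre-incubation 37 C/5% CO2; compounds (DMSO) pinned in; 18 h, 37 C; One-Glo, 30 min RT; luminescence.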

[14] = qHTS assay to identify small molecule agonists of the estrogen related receptor signaling pathway with the pleiotropic PPARgamma coactivator (PGC) from Tox21 10K library (AID 1224842); also: nearly all actives have a fitted effect of over 15% in size
Outline: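 PGC/ERR reporter cells (NTP line) were seeded 2,000 per well, rested 6 h at 37 C/5% CO2, then pin-dosed with compounds in DMSO for 18 h at 37 C; luciferase read by One-Glo luminescence after 30 min at room temperature.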

[15] = qHTS assay to identify small molecule antagonists of the estrogen related receptor (ERR) signaling pathway - cell viability counter screen (AID 1224818);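 also: viability measured after 17.5 h of compound exposure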
Outline: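 Multiplexed counter screen to separate cytotoxic compounds from true ERR modulators. ERR cells received DMSO-dissolved compounds after a 6 h pre-incubation, were exposed 17.5 h at 37 C, then assayed with CellTiter-Fluor fluorescence.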

[16] = qHTS assay to identify small molecule antagonists of the estrogen related receptor (ERR) signaling pathway (AID 1224819;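 also: luminescence from an ERR-driven luciferase reporter measured with One-Glo reagent; nearly all actives have a fitted effect of over 50% in size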)
Outline: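 Seed ERR cells 2,000/well; rest 6 h at 37 C/5% CO2; pin compounds in DMSO; incubate 18 h at 37 C; add One-Glo; wait 30 min at room temperature; measure luminescence.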

[17] = qHTS assay to identify small molecule agonists of the estrogen related receptor (ERR) signaling pathway (AID 1224820)
Outline: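 Quantitative HTS of the LOPAC library used NTP ERR reporter cells treated 18 h at 37 C. Signal is luminescence after One-Glo addition and a 30 min room-temperature incubation.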

[18] = qHTS assay to identify small molecule antagonists of the estrogen related receptor signaling pathway with the pleiotropic PPARgamma coactivator (PGC) cell viability counter screen (AID 1224822)
Outline: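 Cells: PGC/ERR, 2,000/well, 1536-well format. Pre-incubation 6 h, 37 C/5% CO2. Compound exposure 17.5 h, 37 C. Detection: CellTiter-Fluor, 30 min, fluorescence.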

[19] = activation: at 73.3 µM (top of the series) unless noted

Sequence of Luciferin 4-monooxygenase (Photinus pyralis) (P08659 whole entry, looked up): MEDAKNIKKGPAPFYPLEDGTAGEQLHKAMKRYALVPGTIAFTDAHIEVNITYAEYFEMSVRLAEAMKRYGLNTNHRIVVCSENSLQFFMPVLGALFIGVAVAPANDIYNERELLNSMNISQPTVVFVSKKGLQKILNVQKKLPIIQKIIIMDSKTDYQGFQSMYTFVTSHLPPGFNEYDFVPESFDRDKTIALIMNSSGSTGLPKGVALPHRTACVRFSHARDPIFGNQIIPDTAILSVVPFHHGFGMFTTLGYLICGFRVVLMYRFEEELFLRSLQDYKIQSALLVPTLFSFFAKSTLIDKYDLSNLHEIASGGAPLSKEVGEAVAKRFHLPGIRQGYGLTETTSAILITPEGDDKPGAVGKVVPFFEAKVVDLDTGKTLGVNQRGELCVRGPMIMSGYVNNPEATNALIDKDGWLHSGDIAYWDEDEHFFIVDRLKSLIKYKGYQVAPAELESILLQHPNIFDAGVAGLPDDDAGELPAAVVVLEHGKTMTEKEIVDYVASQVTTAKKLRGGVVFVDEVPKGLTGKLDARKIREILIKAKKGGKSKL
Sequence of Thyrotropin receptor (Homo sapiens) (P16473 whole entry, looked up): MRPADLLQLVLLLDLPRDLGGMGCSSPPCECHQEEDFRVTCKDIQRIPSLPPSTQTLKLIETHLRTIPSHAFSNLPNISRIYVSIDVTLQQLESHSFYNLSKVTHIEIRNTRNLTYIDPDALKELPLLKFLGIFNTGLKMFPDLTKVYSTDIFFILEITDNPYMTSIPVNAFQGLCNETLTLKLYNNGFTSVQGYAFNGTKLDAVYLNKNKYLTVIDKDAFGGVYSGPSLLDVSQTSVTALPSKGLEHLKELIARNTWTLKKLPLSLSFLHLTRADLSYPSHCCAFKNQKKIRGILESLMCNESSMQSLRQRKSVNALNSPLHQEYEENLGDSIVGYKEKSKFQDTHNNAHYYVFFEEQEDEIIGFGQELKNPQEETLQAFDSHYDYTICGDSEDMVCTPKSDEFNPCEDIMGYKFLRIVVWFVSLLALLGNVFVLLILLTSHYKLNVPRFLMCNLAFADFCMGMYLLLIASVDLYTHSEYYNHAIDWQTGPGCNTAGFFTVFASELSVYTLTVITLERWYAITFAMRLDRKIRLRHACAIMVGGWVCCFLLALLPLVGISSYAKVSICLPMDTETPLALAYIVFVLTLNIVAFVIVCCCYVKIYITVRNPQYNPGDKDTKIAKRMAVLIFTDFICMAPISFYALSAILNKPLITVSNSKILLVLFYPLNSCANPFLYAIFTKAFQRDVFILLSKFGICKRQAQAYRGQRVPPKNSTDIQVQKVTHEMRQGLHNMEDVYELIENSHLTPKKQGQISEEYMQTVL
Sequence of Nuclear receptor subfamily 1 group I member 3 (Homo sapiens) (Q14994 whole entry, looked up): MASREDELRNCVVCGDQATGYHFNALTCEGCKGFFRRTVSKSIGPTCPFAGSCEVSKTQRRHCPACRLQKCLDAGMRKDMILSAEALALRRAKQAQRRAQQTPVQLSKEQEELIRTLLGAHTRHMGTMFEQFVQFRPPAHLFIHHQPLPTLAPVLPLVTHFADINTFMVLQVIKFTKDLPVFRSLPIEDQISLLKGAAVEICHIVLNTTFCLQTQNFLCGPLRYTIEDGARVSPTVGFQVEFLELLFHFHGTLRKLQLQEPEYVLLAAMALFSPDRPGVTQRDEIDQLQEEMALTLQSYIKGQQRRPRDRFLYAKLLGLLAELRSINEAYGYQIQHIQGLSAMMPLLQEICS

Compound | Potency [1] | Potency [2] | Potency [3] | Potency [4, 19] | Potency [5] | Potency [6] | Potency [7] | Potency [8] | Potency [9] | Potency [10] | Potency [11] | Potency [12] | activation [4, 19] | activation ([4]; at 73.3 µM (top of the series)) [%] | Potency [13] | Potency [14] | outcome [15] | Potency [16] | outcome [17] | Potency [18]
CCCCCCCCC(=O)O | inactive | inactive | inactive | inactive | inactive | inactive | inactive | inactive | inactive | inactive | inactive | inactive | – | – | – | – | – | – | – | –
CN1CCCC1=O | inactive | inactive | inactive | – | inactive | inactive | inactive | inactive | – | – | inactive | – | -0.377% [at 94.8 µM] (active) | 0.131 | – | – | – | – | – | –
CS(=O)(=O)c1ccc(Cl)cc1 | inactive | inactive | inactive | inactive | inactive | inactive | inactive | inactive | inactive | inactive | inactive | inactive | – | – | inactive | inactive | – | – | – | –
CC(=O)OCCC(C)C | inactive | inactive | inactive | inactive | inactive | inactive | inactive | inactive | inactive | inactive | inactive | – | – | – | inactive | inactive | – | – | – | –
CC(=O)OC[C@H]1O[C@@](COC(C)=O)(O[C@H]2O[C@H](COC(C)=O)[C@@H](OC(C)=O)[C@H](OC(C)=O)[C@H]2OC(C)=O)[C@@H](OC(C)=O)[C@@H]1OC(C)=O | inactive | inactive | inactive | inactive | inactive | inactive | inactive | inactive | – | – | inactive | inactive | – | – | – | – | – | – | – | –
COC(=O)/C=C\C(=O)OC | inactive | inactive | inactive | inactive | inactive | inactive | inactive | – | inactive | inactive | inactive | inactive | – | – | inactive | inactive | – | – | – | –
CC(COCC(C)OC(=O)c1ccccc1)OC(=O)c1ccccc1 (configuration not stated) | inactive | inactive | inactive | inactive | inactive | inactive | inactive | – | inactive | inactive | inactive | – | – | – | inactive | inactive | – | – | – | –
O=c1n(CCCN2CCN(c3cccc(Cl)c3)CC2)nc2ccccn12 | inactive | inactive | inactive | inactive | inactive | – | inactive | inactive | inactive | inactive | inactive | inactive | – | – | – | – | inactive | inactive | inactive | inactive
C[Si](C)(C)N[Si](C)(C)C | inactive | inactive | inactive | inactive | inactive | inactive | inactive | inactive | inactive | inactive | inactive | inactive | – | – | – | – | – | – | – | –
CC(C)=CCC/C(C)=C/C=O | inactive | inactive | inactive | inactive | inactive | inactive | inactive | inactive | inactive | inactive | inactive | inactive | – | – | – | – | – | – | – | –
O=C1OC(=O)c2c(Cl)c(Cl)c(Cl)c(Cl)c21 | inactive | inactive | inactive | inactive | inactive | inactive | inactive | inactive | inactive | inactive | inactive | inactive | – | – | inactive | inactive | – | – | – | –
O=C1C(N(CO)C(=O)NCO)N(CO)C(=O)N1CO (configuration not stated) | inactive | inactive | inactive | inactive | inactive | inactive | inactive | – | inactive | inactive | inactive | inactive | – | – | – | – | – | – | – | –
CCCOC(=O)NCCCN(C)C | inactive | inactive | inactive | inactive | inactive | inactive | inactive | inactive | inactive | inactive | inactive | inactive | – | – | – | – | – | – | – | –
CCCOCC(C)O (configuration not stated) | inactive | inactive | inactive | inactive | inactive | inactive | inactive | inactive | – | – | inactive | inactive | – | – | inactive | inactive | – | – | – | –
C[n+]1ccn(CCO)c1 | inactive | inactive | inactive | inactive | inactive | inactive | inactive | inactive | – | – | inactive | – | – | – | inactive | inactive | – | – | – | –
O=C1CCCCCCCCCCC1 | inactive | inactive | inactive | inactive | inactive | inactive | inactive | inactive | inactive | inactive | inactive | inactive | – | – | – | – | – | – | – | –
CCCCC(=O)O | inactive | inactive | inactive | inactive | inactive | inactive | inactive | inactive | inactive | inactive | inactive | inactive | – | – | – | – | – | – | – | –
Cc1cc(C)c(O)c(C)c1 | inactive | inactive | inactive | inactive | inactive | inactive | inactive | – | inactive | inactive | inactive | inactive | – | – | inactive | inactive | – | – | – | –
COCN(COC)c1nc(N(COC)COC)nc(N(COC)COC)n1 | inactive | inactive | inactive | inactive | inactive | inactive | inactive | inactive | inactive | inactive | inactive | inactive | – | – | inactive | inactive | – | – | – | –
N#CCC(=O)O | inactive | inactive | inactive | inactive | inactive | inactive | inactive | inactive | inactive | – | inactive | inactive | – | – | inactive | inactive | – | – | – | –
